# Assay results as given in PubChem BioAssay AID1463 (National Center for Advancing Translational Sciences (NCATS), 2008).
# In all, about 280,000 compounds went through this assay and about 2,600 (0.93%) were called active. A call without a number means that no potency is given here. Inconclusive results (about 8%) are left out. This is one part of a sample in which actives are shown more often than they occur. Calls follow the shape of the dose curve; as a rule, active = well fitted curve in the direction sought with a large enough effect; inconclusive = small, poorly fitted or top-dose-only effect; inactive = flat fitted curve, though single readings scatter.
# Assay: Counterscreen qHTS for Inhibitors of Tau Fibril Formation, Fluorescence Polarization; also: nearly all actives have a fitted effect of over 55% in size
# Settings: tau K18 P301L (four-repeat tau fragment) Alexa594 fluorescence, heparin fibrillization; series mostly up to 57.7 µM
# Method in brief: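 Human K18 P301L tau (15 uM unlabeled plus 0.24 uM Alexa 594-labeled, final) in 100 mM sodium acetate pH 7 was mixed with compound and 20 uM heparin and incubated 6 hr at 37 C.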
# Potency is read from the fitted curve at half-maximal effect; tags tell the direction and shape of the fitted curve or compound fluorescence and quenching.
row,SMILES,Potency
1,CCOC(=O)CN1C(C(=O)c2ccccc2)=C(OC(=O)C(C)(C)C)c2ccccc2S1(=O)=O,inactive
2,COc1cccc(/C=N\NC(=O)C2=NNC(=O)C2C)c1O (centres undefined),inactive
3,COc1ccc(-c2nnc(SCC(=O)Nc3ccc(C(C)C)cc3)nc2-c2ccc(OC)c(OC)c2)cc1OC,inactive
4,Cc1cc(Nc2cccc(C(F)(F)F)c2)nc2ccc(NC(=O)c3ccc(=O)[nH]c3)cc12,3.55 µM [quencher] (active)
5,COc1ccc(/C=C/c2nc(C#N)c(NCc3ccc(F)cc3)o2)cc1OC,inactive
6,CCCn1c2ccccc2c2cnn(CC(=O)NCC3CCN(Cc4ccc(C)cc4)CC3)c(=O)c21,inactive
7,O=C(N/N=C/c1c[nH]c2ccccc12)c1cc2ccccc2o1,inactive
8,COCCNC(=O)c1ccccc1NS(=O)(=O)c1ccc(C)c([N+](=O)[O-])c1,inactive
9,O=[N+]([O-])c1ccccc1NCc1ccc(Cl)cc1,inactive
10,O=C(O)C1CCN(c2ccc([N+](=O)[O-])cc2[N+](=O)[O-])CC1,inactive
11,Nc1cccc(-c2cc(-c3ccccc3)nc(-c3cccc(N)c3)n2)c1,2.51 µM [quencher] (active)
12,COc1cccc(NC(=O)Nc2ccc3c(c2)N(C)C(=O)c2ccccc2S3)c1,inactive
13,CCOc1ccccc1NC(=O)CN1CCCN(Cc2cccc(Cl)c2)S1(=O)=O,inactive
14,Cc1ccc(Nc2ccccc2N)cc1,inactive
15,Cc1cc(/C=N/NC(=O)c2cccnc2)c(C)n1CC(C)C,inactive
16,CCCCn1c(CNC(=O)C23CC4CC(CC(C4)C2)C3)nnc1SCC(=O)Nc1ccc(C)cc1,inactive
17,CSc1nc(-c2ccccc2Cl)nc2c1Cc1c(CO)cnc(C)c1O2,inactive
18,COc1cccc(CNC(=O)Cc2csc3nc(-c4ccccc4)cn23)c1,inactive
19,CCOc1ccccc1Oc1cn[nH]c1-c1ccc(OC)cc1O,12.6 µM [quencher] (active)
20,CCOc1ccccc1C(=O)NC1(C(F)(F)F)NC(=O)N(CCc2ccc(OC)c(OC)c2)C1=O (centres undefined),inactive
21,CCC1CCCCN1C(=O)Cn1c(=O)n(CCCCCC(=O)NCc2ccccc2)c(=O)c2sccc21 (centres undefined),inactive
22,COC(=O)c1ccc(NC(=O)c2cnn(-c3ccc(Cl)cc3)c2C2CCN(C(=O)OC(C)(C)C)CC2)cc1,inactive
23,Cc1cc(NC(=O)Nc2ccccc2)n(-c2ccccc2)n1,inactive

row,SMILES,Potency
1,Cc1ccc(C(=O)NNC(=O)c2cc3cc4ccccc4nc3s2)cc1,inactive
2,Cc1cc(Nc2ccccc2)nc(N)n1,inactive
3,CCOC(=O)c1c(S(=O)(=O)NCC(=O)Nc2ccc(Cl)c(C(F)(F)F)c2)c(C)n(C)c1C,inactive
4,Cc1ccccc1CNC(=O)c1cccc(NC(=O)c2nsc3ccccc23)c1,inactive
5,COc1ccc(CNc2nc(-c3ccc(Cl)cc3)nn2C(=O)c2ccccc2)cc1,inactive
6,COc1ccc(-c2c(C)cc3oc(=O)cc(-c4ccccc4)c3c2C)cc1F,inactive
7,CCc1ccc(C2C(C(=O)Nc3ccccc3)=C(C)Nc3c(C(=O)Nc4ccc(C)cc4)cnn32)cc1 (centres undefined),inactive
8,Cc1c(C(=O)Nc2cccc(Cl)c2)oc2ccc(S(=O)(=O)N3CCOCC3)cc12,inactive
9,COc1ccc(NC(=O)COCc2cc(-c3ccco3)on2)cc1,inactive
10,Cc1cc2c(cc1C)C(c1cccc(OC(C)C)c1)CC(=O)N2 (centres undefined),inactive
11,Cc1cc(C)c2oc(-c3cccc(NC(=O)c4cccc(F)c4)c3C)nc2c1,inactive
12,CCc1ccc(NC(=O)c2sc3nc4c(cc3c2N)CN(CC)CC4)cc1,20 µM [quencher] (active)
13,CCN(CC)c1ccc(NC(=O)CN2C(=O)c3cccnc3Oc3ccc(Cl)cc32)c(C)c1,inactive
14,COc1ccc(N2CCN(c3ccc([N+](=O)[O-])cc3Cl)CC2)cc1,inactive
15,O=C(CN1CCN(c2ccc(O)cc2)CC1)Nc1cc(S(=O)(=O)N2CCOCC2)ccc1Cl,inactive
16,COC(=O)c1[nH]c2ccccc2c1NS(=O)(=O)c1ccc(OC)cc1OC,inactive
17,O=C(N/N=C/c1ccc([N+](=O)[O-])cc1)C(=O)N1CCCC1,inactive
18,CCOC(=O)/C(=N\Nc1ccccc1[N+](=O)[O-])c1csc(Nc2ccccc2)n1,7.08 µM [quencher] (active)
19,CCc1ccccc1NS(=O)(=O)c1ccc2nc(-c3ccccc3)[nH]c2c1,inactive
20,CCN1CCN(c2nc(Nc3cc(OC)ccc3OC)nc(Nc3cc(OC)ccc3OC)n2)CC1,28.2 µM [quencher] (active)
21,COc1cc(OC)c2c(-c3cccc(-c4cccc(N)c4)c3)cc(=O)oc2c1,11.2 µM [quencher] (active)
22,CCOc1cc(C2C(C(=O)OC(C)C)=C(C)NC3=C2C(=O)CCC3)cc([N+](=O)[O-])c1O (centres undefined),inactive
23,COc1ccc(C(=O)Nc2ccc3nc(N4CCCCC4)cc(C)c3c2)cc1OC,10 µM [quencher] (active)

row,SMILES,Potency
1,COc1ccc(NC(=O)c2ccco2)cc1NC(=O)COc1ccc(C)c(C)c1,inactive
2,Fc1ccc2[nH]c3c(N4CCSCC4)ncnc3c2c1,inactive
3,O=C(O)c1ccc(NC(=O)c2cn(-c3ccccc3)nc2-c2ccc(Cl)cc2)cc1,inactive
4,CCCNC(=O)C1CCC(Cn2c(=O)c3sccc3n(Cc3ccccc3F)c2=O)CC1 (centres undefined),inactive
5,Cc1ccc(NC(=O)CSc2nc3ccccc3c3nc(CCn4cncc4C)nn23)cc1F,inactive
6,CCOc1ccc(-n2c(SCC(=O)NCc3ccccc3)nc3n[nH]c(C)c3c2=N)cc1,inactive
7,Cc1nc2c(-c3ccccc3)c(C)nn2c(C)c1CCC(=O)NCCc1ccccc1,inactive
8,Cn1c(=O)c2c(nc(NCCc3ccccc3)n2Cc2ccccc2Br)n(C)c1=O,inactive
9,Cn1nnc2c(N3CCN(c4ccccc4)CC3)ncnc21,inactive
10,Cc1ccc(NC(=O)NC(C)c2c(-n3cccc3)sc(C)c2C)c(C)c1 (centres undefined),inactive
11,Cc1ccc(C(=O)Nc2c(C(=O)NC(C)(C)C)oc3ccccc23)cc1,inactive
12,O=C(CCn1ccc2cc(S(=O)(=O)N3CCCC3)ccc21)NCc1cccc(Cl)c1,inactive
13,Oc1ccc2ccccc2c1N=Nc1nccs1,12.6 µM [quencher] (active)
14,Cc1nnc(SCC(=O)NCc2ccccc2Cl)c2nn(-c3ccccc3)c(C)c12,inactive
15,O=C(Cn1cc(/C=N/NC(=O)c2cccc(C(F)(F)F)c2)c2ccccc21)Nc1ccc(F)cc1,8.91 µM [quencher] (active)
16,Cc1cc(C)cc(NC(=O)CSc2nc3nccnc3c(=O)n2CCc2c[nH]c3ccccc23)c1,inactive
17,O=[N+]([O-])c1cc(Br)c(O)c(/C=N/Nc2nc3ccccc3s2)c1,7.94 µM [quencher] (active)
18,COc1ccccc1Nc1ncnc2c1oc1ccccc12,inactive
19,Cc1ccc2nc(N3CCN(c4cccc(Cl)c4)CC3)c3nnnn3c2c1,inactive
20,CC(=O)N1CCc2cc(S(=O)(=O)NC(Cc3ccccc3)C(=O)NCc3ccc(C)cc3)ccc21 (centres undefined),inactive
21,Cc1cc(N/N=C/c2ccccc2F)c2ccccc2n1,inactive
22,CCOc1ccc(N(Cc2ccccc2)C(=O)c2nc(S(C)(=O)=O)ncc2Cl)cc1,inactive
23,COc1ccc(NC(=O)c2c(SC)nsc2SC)cc1,inactive

row,SMILES,Potency
1,CC(=O)Nc1cccc(/C(C)=N/NC(=O)c2ccccc2Cl)c1,inactive
2,COc1ccc2nc(Nc3nc4cc5c(cc4s3)OCCO5)sc2c1,7.08 µM [quencher] (active)
3,CC(Nc1oc(-c2ccccc2)nc1-c1ccccc1)c1ccccc1 (centres undefined),inactive
4,COc1ccc(OC)c(CCNC(=O)CCCn2c(=O)c3cccn3c3cccnc32)c1,inactive
5,Oc1ccc(/C=N/NC2=NCCCCC2)c(O)c1,inactive
6,CCOC(=O)c1c(NC(=S)Nc2ccccc2C)sc2c1CCC2,inactive
7,Cc1cc(C)cc(NC(=S)NCc2ccc(F)cc2)c1,inactive
8,Cn1c(CCN2CCCCCC2)nc2cc(NC(=O)Nc3ccccc3)ccc21,15.8 µM [quencher] (active)
9,COc1ccc(CCNC(=O)c2ccc(-n3c(C)cc4c3CCCC4)cc2)cc1OC,inactive
10,CCc1ccc(NC(=O)C2CCCN2S(=O)(=O)c2ccc3nc(-c4ccccc4)[nH]c3c2)cc1 (centres undefined),25.1 µM [quencher] (active)
11,CCOC(=O)C1CCCN(C(=O)c2ccc3c(c2)sc2nc(-c4ccc(CC)cc4)cn23)C1 (centres undefined),inactive
12,Cn1c(=O)c2c(nc(N/N=C/c3cccs3)n2Cc2ccc(Br)cc2)n(C)c1=O,14.1 µM [quencher] (active)
13,CCC(=O)N1CCc2cc(Br)cc(S(=O)(=O)CCC(=O)NCCc3ccc(OC)c(OC)c3)c21,inactive
14,CC1CCC(N2CC(=O)N(CCC3=CCCCC3)C(c3ccc(F)cc3)C2=O)CC1 (centres undefined),inactive
15,O=S(=O)(c1ccc2nc(N3CCN(c4cccc(Cl)c4)CC3)ccc2c1)N1CCCCC1,inactive
16,O=C(CC(c1cccs1)N1Cc2ccccc2C1=O)Nc1ccc(F)cc1F (centres undefined),inactive
17,COc1ccccc1/C=C/c1nc(C#N)c(NC(C)c2ccccc2)o1 (centres undefined),11.2 µM [quencher] (active)
18,Cc1cc(C)c(/C=C/c2onc(C)c2S(=O)(=O)N2CCC(C(=O)Nc3ccc(Cl)cc3C)CC2)c(C)c1,inactive
19,CCOc1cc(C2C(C(=O)OC)=C(C)NC3=C2C(=O)c2ccccc23)ccc1O (centres undefined),17.8 µM [quencher] (active)
20,COc1ccc(NC(=O)CSc2nc3ccccc3[nH]2)cc1,inactive
